# This is part of a sample that, as a whole, favours compounds with a hit. Of some 83,000 tested, about 20% had one in any assay.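 Percent growth is the endpoint: 0 to 100 indicates growth inhibition (40 means 60% inhibition), 0 means no net growth, and negative values indicate cell death.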 Unmarked numbers belong to inactive results. Active and inactive are the calls of the source. Rule for the calls: active = growth percent below 10; inactive = the rest.
# Test system: KM12 colon
# Experiment: NCI-60 one-dose screen, 48 h (100 = growth as untreated, 0 = no growth, -100 = all killed)
# Conditions: 10 µM unless noted
row,Structure (SMILES),growth
1,CCOC(=O)Nc1ccc(-c2nc(-c3cccc(OCCN4CCOCC4)c3)c(-c3ccnc(Br)c3)[nH]2)cc1,20.2%
2,COc1cccc(-c2nc(-c3ccc(NC(=O)c4ccccc4)cc3)[nH]c2-c2ccnc(Br)c2)c1,20%
3,O=C(CCN1C(=O)/C(=C/c2ccc(O)cc2)SC1=S)Nc1ccccc1,99.1%
4,CC1=C(C)C(=O)C(Nc2cccc(C(=O)OC(C)(C)C)c2)=C(Br)C1=O,99.9%
5,Cc1ccc(C(CC(=O)O)c2c(C)[nH][nH]c2=O)cc1 (centres undefined),101%
6,CCCCn1c(-c2ccc(-c3nc(-c4ccc(Cl)cc4)no3)cc2)nc(-c2ccccc2)c1-c1ccccc1,95.2%
7,CCCCCCn1c(-c2ccc(C(=O)O/N=C(\N)c3ccc(OC)cc3)cc2)nc(-c2ccccc2)c1-c1ccccc1,15.7%
8,Cc1cccc(NC2=C(Cl)C(=O)c3nc(C)ccc3C2=O)c1,33.5%
9,O=C(CCN1C(=O)/C(=C/c2ccc(O)cc2)SC1=S)Nc1ccc(Cl)cc1,97.7%
10,COC(=O)Nc1ccc(-c2nc(-c3cccc(OC)c3)c(-c3ccnc(Br)c3)[nH]2)cc1,48%
11,O=C1/C(=C/c2ccccc2[N+](=O)[O-])Oc2ccc(O)c(O)c21,37.5%
12,Cc1cccc2c3c(sc12)C(c1ccc(Cl)cc1)C(C#N)=C(N)O3 (centres undefined),9.62% (active)
13,Cc1ccc(-c2cnc3sc(C(=O)NCCc4ccccc4)c(C)n23)cc1,96%
14,CCCCCCn1c(-c2ccc(C(=O)O/N=C(\N)c3ccc4c(c3)OCO4)cc2)nc(-c2ccccc2)c1-c1ccccc1,31.8%
15,CC(C)OC(=O)Nc1ccc(-c2nc(-c3cccc(OCCN4CCOCC4)c3)c(-c3ccnc(Br)c3)[nH]2)cc1,10.4%
16,CCCCCCn1c(-c2ccc(C(=O)O/N=C(\N)c3ccc4ccccc4c3)cc2)nc(-c2ccccc2)c1-c1ccccc1,68.6%
17,O=C(Nc1ccc(-c2nc(-c3cccc(OCCN4CCOCC4)c3)c(-c3ccnc(Br)c3)[nH]2)cc1)c1ccccc1,0.737% (active)
18,CCOC(=O)c1sc2ncc(-c3ccc(C)cc3)n2c1C,86.6%
19,CC(C)C(=O)Nc1ccc(-c2nc(-c3cccc(OCCN4CCOCC4)c3)c(-c3ccnc(Br)c3)[nH]2)cc1,33.7%
20,CCOC(=O)C1=C(N)Oc2c(sc3c(C)cccc23)C1c1ccc(Cl)cc1 (centres undefined),15.3%
21,CCOC(=O)C1=C(N)Oc2c(sc3c(C)cccc23)C1c1ccc(OC)cc1 (centres undefined),27.4%
22,CCC(=O)Nc1ccc(-c2nc(-c3cccc(OC)c3)c(-c3ccnc(Br)c3)[nH]2)cc1,43.2%
23,Cc1cccc2c1S/C(=C/c1ccc([N+](=O)[O-])cc1)C2=O,107%
24,CCOC(=O)C1=C(N)Oc2c(sc3c(CC)cccc23)C1c1ccc(F)cc1 (centres undefined),24%

# Reference: PubChem BioAssay (NCI)
